Data published in the supplement of paper PMC4894684.
Counter-ions that a name gives are not always drawn. ± gives the standard deviation of the averaged measurements. Hit rate of the full screen: of about 1,000 compounds, about 15 (2%) showed an effect of 50% or more. The entries come from a sample that favours strong results as a whole.

These compounds were tested on HFF (assay: uninfected host cell viability relative to vehicle control; higher = less host cell toxicity). Settings: 5 µM; 72 h; oxygen 21 %.

SMILES	uninfected host cell viability [%]
CCN(CC)CCCCC1CCN(CC(=O)N2c3ccccc3C(=O)Nc3cccnc32)CC1	89.2 ± 4.3
C=C1/C(=C\C=C2/CCC[C@]3(C)[C@@H]([C@H](C)/C=C/[C@@H](O)C4CC4)CC[C@@H]23)C[C@@H](O)C[C@@H]1O [Calcipotriol]	83.9 ± 3.1
CNc1cc(OC)c(C(=O)NC2CCN(Cc3ccccc3)C2C)cc1Cl (stereo not drawn) [Nemonapride]	86.9 ± 6.9
Cc1cc(Cn2cnc3c2CC(C(=O)O)N(C(=O)C(c2ccccc2)c2ccccc2)C3)ccc1N(C)C (stereo not drawn)	82.1 ± 3.1
CC1(CN2CCC(n3c(=O)[nH]c4ccccc43)CC2)OCc2ccccc2-n2cccc21 (stereo not drawn)	94.4 ± 2
CC(/C=C/c1cccc(Oc2ccc(F)cc2)c1)N(O)C(N)=O (stereo not drawn)	82.8 ± 3.7
C1CCC2(CC1)CCNCC2 [4,4-Pentamethylenepiperidine hydrochloride]	84.79 ± 0.68
c1nc(CC2CCNCC2)c[nH]1 [Immepip dihydrobromide]	81.5 ± 3.3
CCC(NC(C)C)C(O)c1ccc(O)c2[nH]c(=O)ccc12 (stereo not drawn) [Procaterol hydrochloride]	87.5 ± 1.7
CN(C)C(=O)C(=O)c1cn(C)c2cc(Cl)c(C(=O)N3CCC(Cc4ccc(F)cc4)CC3)cc12	88.4 ± 2.3
CC1c2ccccc2CN1CC1=NCCN1 (stereo not drawn)	89 ± 2.3
NC(=O)N/N=C/c1ccc(Oc2ccc(F)cc2)cc1	87.6 ± 3.6
COCCOC(=O)C1=C(C)NC(C)=C(C(=O)OC/C=C/c2ccccc2)C1c1cccc([N+](=O)[O-])c1 (stereo not drawn) [Cilnidipine]	85.8 ± 2.8
CN(Cc1ccccc1)C(=O)[C@H](Cc1ccc2ccccc2c1)NC(=O)[C@@H]1CCCN1C(=O)Nc1ccccc1[N+](=O)[O-]	87.6 ± 1.8
CCCCC[C@H](O)/C=C/[C@H]1[C@H](O)CC(=O)[C@@H]1CCCCCCC(=O)O [Alprostadil]	91.7 ± 4.5
CC(=Cc1ccc(C(=O)O)cc1)c1ccc2c(c1)C(C)(C)CCC2(C)C	80.4 ± 2.1
Cc1ccc(/C=C2\CNC/C(=C\c3ccc(C)cc3)C2=O)cc1	34.4 ± 5.5

SMILES	uninfected host cell viability [%]
Nc1nc2c(nc(Br)n2[C@@H]2O[C@@H]3COP(=O)(O)O[C@H]3[C@H]2O)c(=O)[nH]1 [8-Bromo-cGMP, sodium salt]	89.8 ± 1.7
COc1ccc2[nH]c([S+]([O-])Cc3ncc(C)c(OC)c3C)nc2c1 (stereo not drawn) [Omeprazole]	85.1 ± 2.2
O=c1[nH]ccc2c(S(=O)(=O)N3CCCNCC3)cccc12 [HA 1100 hydrochloride]	90 ± 3.1
CC(=O)NCCc1c(Cc2ccccc2)[nH]c2ccccc12 [Luzindole]	101 ± 4.8
CN(C)CCCn1cc(C2=C(c3c[nH]c4ccccc34)C(=O)NC2=O)c2ccccc21	62.3 ± 1.5
CCCCN1CCCC1CNC(=O)c1cc(C#N)c2ccccc2c1OC (stereo not drawn) [Nafadotride]	84.8 ± 2.4
CCN(CC)CCCC(C)Nc1nc(C)cc(Nc2ccc3nc(C)cc(N)c3c2)n1 (stereo not drawn)	80.4 ± 1.2
CCCCCCCCCCCCCCCCn1cc[n+](Cc2ccccc2)c1C	32 ± 6.6
NCCNC(=O)c1ccc(Cl)cn1 [Lazabemide hydrochloride]	94.7 ± 1.2
CC(C)c1ccccc1S(=O)(=O)c1cc(N)c2ncccc2c1[N+](=O)[O-]	73.2 ± 0.84
COc1cc(Br)c(S(=O)(=O)Nc2ccc(Cl)c(O[C@@H]3CCN(C)C3)c2)cc1OC	96.9 ± 3
O=C(c1ccc(Nc2nccc(-c3cc4ccccc4s3)n2)cc1)N1CCC(N2CCCC2)CC1	14.9 ± 0.68
O=c1oc(-c2ccc(C(F)(F)F)cc2)nn1Cc1cc(Cl)ccc1O	95.1 ± 1
CCN(CC)CCOc1ccc(Cc2ccccc2)cc1 [DPPE fumarate]	86.65 ± 0.8
CN(CCCN1c2ccccc2CCc2ccccc21)CC(=O)c1ccc(Cl)cc1 [Lofepramine]	89.6 ± 1.2
CC1Nc2ccc(Cl)cc2S(=O)(=O)N1 (stereo not drawn)	95.27 ± 0.86
